Experimental data: the supplement of paper PMC4466140

B1: unnamed (peptide)
chain: PPIPIVPSSPAPPLP

target: AgAbp1; test: SPOT peptide array binding signal intensity (averaged, normalized) (arbitrary units (background-subtracted, floor 0; scale differs between SH3 domains)); higher = stronger binding of the SH3 domain to the peptide
How it was run: (§1)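 To measure binding, SH3 domains from four yeast species were fused to GST, expressed in E. coli BL21(DE3) and purified on glutathione Sepharose. Each domain was incubated at 10 μg/ml overnight at 4°C on cellulose membranes with synthetic 15-mer peptides whose cysteines were replaced by serines. Anti-GST antibody, an HRP anti-mouse secondary and luminol were used for detection, and images were quantified with Genespotter. Reported binding signal is normalized, background-subtracted spot intensity averaged over replicates, in arbitrary units that differ between domains.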

Binder	SPOT peptide array binding signal intensity
B1	≤ 0

target: AgBbc1; test: as above
How it was run: as §1

Binder	SPOT peptide array binding signal intensity
B1	≤ 0

target: AgBem1-D1; test: as above
How it was run: as §1

Binder	SPOT peptide array binding signal intensity
B1	≤ 0

target: AgBzz1-D1; test: as above
How it was run: as §1

Binder	SPOT peptide array binding signal intensity
B1	28

target: AgBzz1-D2; test: as above
How it was run: as §1

Binder	SPOT peptide array binding signal intensity
B1	≤ 0

target: AgCyk3; test: as above
How it was run: as §1

Binder	SPOT peptide array binding signal intensity
B1	≤ 0

target: AgFus1; test: as above
How it was run: as §1

Binder	SPOT peptide array binding signal intensity
B1	≤ 0

target: AgHof1; test: as above
How it was run: as §1

Binder	SPOT peptide array binding signal intensity
B1	≤ 0

target: AgHse1; test: as above
How it was run: as §1

Binder	SPOT peptide array binding signal intensity
B1	≤ 0

target: AgLsb1; test: as above
How it was run: as §1

Binder	SPOT peptide array binding signal intensity
B1	≤ 0

target: AgLsb4; test: as above
How it was run: as §1

Binder	SPOT peptide array binding signal intensity
B1	≤ 0

target: AgMyo5; test: as above
How it was run: as §1

Binder	SPOT peptide array binding signal intensity
B1	2150

target: AgNbp2; test: as above
How it was run: as §1

Binder	SPOT peptide array binding signal intensity
B1	≤ 0

target: AgRvs167; test: as above
How it was run: as §1

Binder	SPOT peptide array binding signal intensity
B1	≤ 0

target: AgSho1; test: as above
How it was run: as §1

Binder	SPOT peptide array binding signal intensity
B1	≤ 0

target: AgSla1-D1-D2; test: as above
How it was run: as §1

Binder	SPOT peptide array binding signal intensity
B1	≤ 0

target: AgSla1-D3; test: as above
How it was run: as §1

Binder	SPOT peptide array binding signal intensity
B1	≤ 0

target: CaAbp1-D1; test: as above
How it was run: as §1

Binder	SPOT peptide array binding signal intensity
B1	≤ 0

target: CaAbp1-D2; test: as above
How it was run: as §1

Binder	SPOT peptide array binding signal intensity
B1	≤ 0

target: CaBbc1; test: as above
How it was run: as §1

Binder	SPOT peptide array binding signal intensity
B1	0.5

target: CaBem1-D1; test: as above
How it was run: as §1

Binder	SPOT peptide array binding signal intensity
B1	≤ 0

target: CaBzz1-D1; test: as above
How it was run: as §1

Binder	SPOT peptide array binding signal intensity
B1	≤ 0

target: CaBzz1-D2; test: as above
How it was run: as §1

Binder	SPOT peptide array binding signal intensity
B1	≤ 0

target: CaCyk3; test: as above
How it was run: as §1

Binder	SPOT peptide array binding signal intensity
B1	≤ 0

target: CaFus1; test: as above
How it was run: as §1

Binder	SPOT peptide array binding signal intensity
B1	≤ 0

target: CaHof1; test: as above
How it was run: as §1

Binder	SPOT peptide array binding signal intensity
B1	≤ 0

target: CaHse1; test: as above
How it was run: as §1

Binder	SPOT peptide array binding signal intensity
B1	≤ 0

target: CaLsb1; test: as above
How it was run: as §1

Binder	SPOT peptide array binding signal intensity
B1	≤ 0

target: CaLsb4; test: as above
How it was run: as §1

Binder	SPOT peptide array binding signal intensity
B1	≤ 0

target: CaMyo5; test: as above
How it was run: as §1

Binder	SPOT peptide array binding signal intensity
B1	833

target: CaNbp2; test: as above
How it was run: as §1

Binder	SPOT peptide array binding signal intensity
B1	47.5

target: CaRvs167; test: as above
How it was run: as §1

Binder	SPOT peptide array binding signal intensity
B1	≤ 0

target: CaRvs167-3; test: as above
How it was run: as §1

Binder	SPOT peptide array binding signal intensity
B1	≤ 0

target: CaSho1; test: as above
How it was run: as §1

Binder	SPOT peptide array binding signal intensity
B1	≤ 0

target: CaSla1-D1-D2; test: as above
How it was run: as §1

Binder	SPOT peptide array binding signal intensity
B1	≤ 0

target: CaSla1-D3; test: as above
How it was run: as §1

Binder	SPOT peptide array binding signal intensity
B1	≤ 0

target: ScAbp1; test: as above
How it was run: as §1

Binder	SPOT peptide array binding signal intensity
B1	≤ 0

target: ScBbc1; test: as above
How it was run: as §1

Binder	SPOT peptide array binding signal intensity
B1	≤ 0

target: ScBem1-D1; test: as above
How it was run: as §1

Binder	SPOT peptide array binding signal intensity
B1	≤ 0

target: ScBzz1-D1; test: as above
How it was run: as §1

Binder	SPOT peptide array binding signal intensity
B1	≤ 0

target: ScBzz1-D2; test: as above
How it was run: as §1

Binder	SPOT peptide array binding signal intensity
B1	≤ 0

target: ScCyk3; test: as above
How it was run: as §1

Binder	SPOT peptide array binding signal intensity
B1	≤ 0

target: ScFus1; test: as above
How it was run: as §1

Binder	SPOT peptide array binding signal intensity
B1	≤ 0

target: ScHof1; test: as above
How it was run: as §1

Binder	SPOT peptide array binding signal intensity
B1	1.5

target: ScHse1; test: as above
How it was run: as §1

Binder	SPOT peptide array binding signal intensity
B1	≤ 0

target: ScLsb1; test: as above
How it was run: as §1

Binder	SPOT peptide array binding signal intensity
B1	≤ 0

target: ScLsb2; test: as above
How it was run: as §1

Binder	SPOT peptide array binding signal intensity
B1	≤ 0

target: ScLsb3; test: as above
How it was run: as §1

Binder	SPOT peptide array binding signal intensity
B1	≤ 0

target: ScLsb4; test: as above
How it was run: as §1

Binder	SPOT peptide array binding signal intensity
B1	≤ 0

target: ScMyo3; test: as above
How it was run: as §1

Binder	SPOT peptide array binding signal intensity
B1	2260

target: ScMyo5; test: as above
How it was run: as §1

Binder	SPOT peptide array binding signal intensity
B1	1940

target: ScNbp2; test: as above
How it was run: as §1

Binder	SPOT peptide array binding signal intensity
B1	≤ 0

target: ScPex13; test: as above
How it was run: as §1

Binder	SPOT peptide array binding signal intensity
B1	≤ 0

target: ScRvs167; test: as above
How it was run: as §1

Binder	SPOT peptide array binding signal intensity
B1	≤ 0

target: ScSho1; test: as above
How it was run: as §1

Binder	SPOT peptide array binding signal intensity
B1	≤ 0

target: ScSla1-D1-D2; test: as above
How it was run: as §1

Binder	SPOT peptide array binding signal intensity
B1	≤ 0

target: ScSla1-D3; test: as above
How it was run: as §1

Binder	SPOT peptide array binding signal intensity
B1	0.25

target: SpAbp1-D1; test: as above
How it was run: as §1

Binder	SPOT peptide array binding signal intensity
B1	≤ 0

target: SpBbc1; test: as above
How it was run: as §1

Binder	SPOT peptide array binding signal intensity
B1	3.5

target: SpBzz1-D1; test: as above
How it was run: as §1

Binder	SPOT peptide array binding signal intensity
B1	≤ 0
